# Experimental data reported in PubChem BioAssay AID488 (PCMD, 2006).
# Among all 62,000 compounds or so, about 40 (0.06%) were called active. Cut-off read from the data, not from the text of the source: active = inhibition above about 22% (passing the limit was not always enough); inconclusive = no clear call, values can overlap the other calls. Many of the other results were omitted from the sample, so actives are more common in it than they were.
# Biological target: Cathepsin B (Homo sapiens) (UniProt P07858)
# Experiment: human cathepsin B blockade, pooled library – biochemical, compound mixtures, AMC fluorescence, primary screen (AID 488);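 note: 0% = enzyme without compound and 100% = no enzyme blank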
# Conditions: Purified cathepsin B, AMC dipeptide fluorescence, stronger effect = higher value,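 ten-compound pools at 5 µM per compound and 50 µM total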
row,Structure (SMILES),inhibition
1,N#Cc1cccc(NC(=O)CCC2CCCC2)c1,0.985% (inactive)
2,CC(C)C(c1nnnn1Cc1ccccc1)N1CCC(C(N)=O)CC1 (stereo unspecified),-1.51% (inactive)
3,O=C(COc1ccc(F)cc1)N(CC1=CCS(=O)(=O)C1)c1ccccc1,-3.79% (inactive)
4,CCCc1nc(N)nc2c1C(=O)CC(C)(C)C2,3.17% (inactive)
5,Cn1c(=O)c2c(n(Cc3ccccc3)c1=O)NC(=O)C2CC(=O)N1CCc2ccccc2C1 (stereo unspecified),0.76% (inactive)
6,Cn1c(=O)cc(SCC(=O)N2CCN(C(=O)c3ccco3)CC2)c2ccccc21,2.19% (inactive)
7,CCOC(=O)COc1ccc(Cl)cc1C1NC(=O)NC(C)=C1C(C)=O (stereo unspecified),-5.4% (inactive)
8,CN(C(=O)c1ccccn1)c1nnc(-c2ccccn2)s1,4.35% (inactive)
9,COc1ccccc1-n1cnc2cc(NS(=O)(=O)c3ccccc3)ccc21,4.81% (inactive)
10,O=C(CN1C(=O)NC2(CCCCC2)C1=O)NCCC1=CCCCC1,4.21% (inactive)
11,COC(C)(C)[C@]12CC(O)(C(C)C)ON1[C@H]1CCCCC1N2O (stereo partly specified),-3.22% (inactive)
12,Cc1ccc(S(=O)(=O)N2CCN(C(=O)CCC(=O)NC3CCCc4ccccc43)CC2)cc1 (stereo unspecified),1.64% (inactive)
13,CCCC(=O)N1c2ccccc2NC2=C(C(=O)CCC2)C1c1ccc(F)cc1 (stereo unspecified),4.79% (inactive)
14,COCCCN(C(=O)Cn1ncc2c(=O)oc3ccc(C)cc3c21)C(C)c1ccncc1 (stereo unspecified),1.95% (inactive)
15,O=C(NCc1cccnc1)c1ccc(CS(=O)(=O)c2ccc(Br)cc2)o1,3.93% (inactive)
16,COc1ccc2c(c1)C=CC1(O2)N(CCO)c2ccccc2C1(C)C (stereo unspecified),2.88% (inactive)
17,CC1CCCN(Cc2nc3c(c(=O)n(C)c(=O)n3C)n2Cc2cccc3ccccc23)C1 (stereo unspecified),1.14% (inactive)
18,Cc1ccc(N2CCN(S(=O)(=O)c3ccc(F)cc3)CC2)c(C)c1,-2.33% (inactive)
19,Cc1ccc(Cn2nnc3c(=O)n(CC(=O)N4CCCCC4)cnc32)cc1,-4.83% (inactive)
20,COC(=O)c1c(NC(=O)CCN2CCOCC2)sc2c1CCCC2,3.41% (inactive)
21,COC(=O)Nc1ncc(CN2C(=O)c3ccccc3C2=O)s1,-2.69% (inactive)
22,CCc1ccc(-c2nnn(Cc3nc4ccccc4s3)n2)cc1,4.33% (inactive)
23,Cc1cccc(OCc2nnc(SCn3nnc4ccccc4c3=O)o2)c1,-0.48% (inactive)
24,CCN(C(=O)CSc1ncn[nH]1)c1cccc2ccccc12,5.46% (inactive)

row,Structure (SMILES),inhibition
1,O=c1c2c(nc3n1CCCCC3)sc1c(O)cccc12,5.69% (inactive)
2,O=C(CSc1nnc(-c2ccco2)n1Cc1ccccc1)NC(=O)NCc1ccco1,-0.985% (inactive)
3,CCOc1ccc(NC(=O)CCS(=O)(=O)c2cccc3nsnc23)cc1,1.87% (inactive)
4,CCOc1ccc(N=C2SC(C(=O)O)CC(=O)N2C)cc1 (stereo unspecified),-1.85% (inactive)
5,O=C1NC(Nc2nc3ccccc3s2)(C(F)(F)F)C(=O)N1C1CCCCC1 (stereo unspecified),1.35% (inactive)
6,C=CCn1c(SCc2csc(C)n2)nc2scc(-c3ccc(C)o3)c2c1=O,5.42% (inactive)
7,CC1=C(C(N)=O)C(c2ccc3c(c2)OCO3)n2nc(-c3cccc(C)c3)nc2N1 (stereo unspecified),-4.66% (inactive)
8,Cc1ccccc1S(=O)(=O)Cc1ccc(C(=O)NCCN2CCCCC2C)o1 (stereo unspecified),3.67% (inactive)
9,CCN(CC)C(=O)c1sc(NC(=O)c2ccco2)c(C#N)c1C,7.73% (inactive)
10,COc1ccc(OC)c(CNC(=O)CCc2nc(-c3cccs3)no2)c1,-0.11% (inactive)
11,CCc1ccccc1NC(=O)CSc1nnc([C@@H](NC(=O)OC(C)(C)C)C(C)C)o1,5.22% (inactive)
12,O=C1c2oc3ccc(Br)cc3c(=O)c2C(c2cccc(F)c2)N1CCO (stereo unspecified),-5.69% (inactive)
13,CCN1CCN(c2c(Cl)cccc2NC(=O)c2ccc(Br)o2)CC1,5.68% (inactive)
14,CCCC(CCC(=O)OC)(C(=O)OCC)c1csc(N)n1 (stereo unspecified),6.54% (inactive)
15,CC(C)(C)NC(=O)NC(=O)COC(=O)Cn1c(C(F)(F)F)nc2ccccc21,0.995% (inactive)
16,CCn1c(=O)cc(SCC(=O)NCc2ccc3c(c2)OCO3)c2ccccc21,1.53% (inactive)
17,O=C(CC1Nc2ccccc2NC1=O)Nc1ccccc1 (stereo unspecified),2.4% (inactive)
18,Cc1cc(Cl)c(S(=O)(=O)NCc2cccnc2)cc1OCC(N)=O,7.41% (inactive)
19,CCOC(=O)CSc1nnc(CNC(=O)c2cccs2)n1-c1cc(OC)ccc1OC,0.53% (inactive)
20,Cc1ccccc1-c1nc(CS(=O)(=O)CC(=O)N2CCc3ccccc3C2)c(C)o1,4.15% (inactive)
21,COc1ccc(-c2ccnc(SCC(=O)N3CCOCC3)n2)cc1,-0.81% (inactive)
22,CC(C)(C)Nc1c(N)c(=O)oc2ccccc12,1.79% (inactive)
23,COc1ccc(NS(=O)(=O)c2ccc(NC(C)=O)cc2)cc1OC,2.73% (inactive)
24,Nc1nonc1-c1nc2ccccc2n1Cc1ccc(F)cc1,79.6% (active)

row,Structure (SMILES),inhibition
1,COCCOC(=O)C1=C(C)N=c2s/c(=C\c3cccs3)c(=O)n2C1c1cccs1 (stereo unspecified),5.37% (inactive)
2,O=C(CCN1C(=O)C2C3C=CC(C3)C2C1=O)Nc1ccccc1F (stereo unspecified),1.56% (inactive)
3,CCCOc1ccc(NC(=O)C2CCCNC2=O)cc1 (stereo unspecified),0.055% (inactive)
4,O=C(CSc1nnnn1-c1ccc2c(c1)CCC2)Nc1ccc2c(c1)OCCO2,0.15% (inactive)
5,C=CCC(NCCCO)c1cccc(OC)c1OC (stereo unspecified),0.355% (inactive)
6,Cc1ccc(SCCN2C(=O)NC(C)(C)C2=O)cc1,3.79% (inactive)
7,CC(=O)Nc1ccc(S(=O)(=O)Nc2ccc(N3CCOCC3)c(F)c2)cc1,1.35% (inactive)
8,O=C(NCc1ccco1)c1cc(-c2cccnc2)nc2ccc(Cl)cc12,-4.83% (inactive)
9,CC1Cc2cc(/C(O)=C3\C(=O)C(=O)N(CCN4CCOCC4)C3c3ccccc3F)ccc2O1 (stereo unspecified),3.23% (inactive)
10,O=C(Cn1cnc2c(cnn2-c2ccccc2)c1=O)NCc1ccccc1,-0.45% (inactive)
11,O=C(Cn1c(-c2cncs2)nc2ccccc21)NC1CCCC1,1.92% (inactive)
12,C=CCOc1ccc(C2/C(=C(\O)c3c(C)[nH]c(C(=O)OC)c3C)C(=O)C(=O)N2CCN(C)C)cc1 (stereo unspecified),-5.12% (inactive)
13,O=C(NC(c1ccccc1)c1ccccc1)N1CCN(CCO)CC1,3.62% (inactive)
14,CC12COC3(C(=O)Nc4ccc(Cl)cn4)CC1CCC32C (stereo unspecified),2.24% (inactive)
15,COCC(=O)Nc1nnc(COc2ccccc2)s1,-8.97% (inactive)
16,Cc1cc(/C=N/n2cnnc2)c(C)n1-c1ccc2ncccc2c1,0.4% (inactive)
17,Cc1cc(NC(=O)COn2nnc3ccccc32)no1,1.15% (inactive)
18,CCNc1nc(SCCOc2ccccc2)nc(N(C)C)n1,3.91% (inactive)
19,Cn1c(SCC(=O)N2CCOCC2)nnc1-c1ccc(NC(=O)c2ccccc2F)cc1,-2.64% (inactive)
20,Cc1cc(NC(=O)COC(=O)c2ccc(F)c(S(=O)(=O)N3CCOCC3)c2)no1,5.21% (inactive)
21,CS(=O)(=O)c1ccc2nc(NC(=O)C3C4C=CC(C4)C3C(=O)O)sc2c1 (stereo unspecified),0.27% (inactive)
22,CCOc1c(N2CCCCC2)c(=O)c1=O,-3.57% (inactive)
23,CCn1c(COc2cccc(OC)c2)nnc1SCC(=O)N1CCOCC1,2.62% (inactive)
24,CC1=NCCN1S(=O)(=O)c1ccc(Br)c(C)c1,-3% (inactive)

row,Structure (SMILES),inhibition
1,COC(=O)C1C(=O)CC(C)(O)C(C(=O)OC)C1c1ccc2c(c1)OCO2 (stereo unspecified),1.84% (inactive)
2,CC(C)c1ccc(-c2nn[nH]n2)cc1,4.54% (inactive)
3,CSCCC(NC(=O)c1ccc(=O)n(C)n1)c1nc2ccccc2[nH]1 (stereo unspecified),-2.06% (inactive)
4,COc1cccc(NS(=O)(=O)c2ccc3[nH]cc(C(=O)NCCCOC(C)C)c(=O)c3c2)c1,5.5% (inactive)
5,COc1cc2c(cc1NC(=O)CN1CCN(S(=O)(=O)c3ccc(F)cc3)CC1)oc1ccccc12,2.98% (inactive)
6,COC(=O)c1cc(OC)c(OC)cc1NC(=O)C1CCCO1 (stereo unspecified),-0.18% (inactive)
7,C=CCn1c(=N)n(CC(O)COc2ccc(OC)cc2)c2ccccc21 (stereo unspecified),4.16% (inactive)
8,Cc1nnc(SCC(=O)NCc2ccccc2)s1,-1.96% (inactive)
9,O=c1cc(CO)oc(CN2CCC(Cc3ccccc3)CC2)c1O,-2.05% (inactive)
10,CCCCn1c(CCCNC(=O)CC)nc2ccccc21,1.44% (inactive)
11,O=C(O)CCN1C(=O)CC2(CCCCC2)C1=O,-0.755% (inactive)
12,COc1ccc(C(=O)Nc2ccc3c(c2)OCO3)cc1OC,1.18% (inactive)
13,C/C(Cl)=C\Cn1c(Nc2cccc(C)c2)nc2c1c(=O)n(C)c(=O)n2C,5.3% (inactive)
14,O=C(CN1CCOCC1)Nc1c2c(nc3c1CCC3)CCC2,0.235% (inactive)
15,CC1CCC(NC(=O)c2ccc(N3CCCC3=O)cc2)CC1 (stereo unspecified),-4.06% (inactive)
16,C=C1c2cc(CC)ccc2NC(=O)N1c1ccc(C)cc1,5.66% (inactive)
17,COc1ccc(CC(=O)c2ccc(O)cc2O)cc1OC,-2.36% (inactive)
18,O=C(NCCSc1ccccc1)c1ccco1,5.3% (inactive)
19,CCOc1cc(-c2nc3cc(C)ccn3c2NCC2CCCO2)ccc1O (stereo unspecified),-4.66% (inactive)
20,CCOC(=O)N1CCC(C(N)=O)CC1,7.54% (inactive)
21,Cc1ccc2nc(NCCCNC(=O)c3cnccn3)c(C#N)cc2c1,1.1% (inactive)
22,COc1nc(NCc2ccc(Cl)cc2)nc(OC)n1,6.46% (inactive)
23,C=CCn1c(SCc2cc(C(=O)OC)c(C)o2)nnc1-c1ccncc1,-5.06% (inactive)
24,Cn1c(=O)c2c(nc(N3CCCCCC3)n2CC(=O)c2ccc(Br)cc2)n(C)c1=O,6.96% (inactive)
